Measured values from PubChem BioAssay (NCATS).
Records with an inconclusive call do not appear. Where a call stands in place of a potency, no number is given. Activity calls are given as the source filed them. Calls follow the shape of the dose curve; as a rule, active = well fitted inhibition curve with a large enough effect in the signal ratio, with a control signal flat (not every such curve was filed as active); inconclusive = small, poorly fitted or top-dose-only effect, or effect the other way, or a change in a side signal; inactive = flat fitted curve, though single readings scatter; the % refers to the signal ratio.

target: Glucocorticoid receptor (Homo sapiens) (UniProt P04150); assay: qHTS assay for small molecule antagonists of glucocorticoid receptor signaling (AID 588533); details: HeLa MMTV-bla, GRE beta-lactamase ratio, antagonist mode, 18 h; series mostly up to 76.8 µM
From the text: NIH Chemical Genomics Center [NCGC] U.S. Environmental Protection Agency [EPA] National Institutes of Environmental Health Sciences [NIEHS] National Toxicology Program [NTP] NCGC Assay Overview The Glucocorticoid receptor (GR), a nuclear receptor subfamily member and its natural ligands includes […] etc. The GR is a validated drug target for inflammation. GR ligands such as dexamethasone are clinically available as anti-inflammatory drugs. Glucocorticoids implicate a role in carbohydrate, protein and lipid metabolisms and programmed cell death. They are also a component of many chemotherapy regimens for the treatment of leukemias, lymphomas, and myelomas because of their role in the induction of apoptosis.
NCGC Assay Protocol Summary Using a beta-lactamase reporter-gene under control of glucocorticoid response element (GRE), a cell-based assay [CellSensor MMTV-bla HeLa cell line assay developed by Invitrogen] was used to measure GR ligands signaling. CellSensor MMTV-bla HeLa cells were used with assay medium containing 1% charcoal/dextran treated FBS, 0.1 mM NEAA, 1 mM sodium pyruvate and 25mM HEPES. The assay was performed in clear bottom black Greiner 1536-well plates. Library compounds were measured for their ability to inhibit the reporter gene activity. Compounds were screened in a titration series in 1536-well format. […] Data was normalized relative to Dexamethasone control (2 nM, 100%), and DMSO only wells (basal, 0%). Concentration-response titration points for each compound were fitted to the Hill equation yielding concentrations of half-maximal inhibition (IC50) and maximal response (efficacy) values. qHTS protocol for GR beta-lactamase assay in antagonist mode [Step] [Parameter] [Value] [Description] 1. Reagent; 5 uL; 1500 cells/well 2. Incubation; 37 C for 3-5 hrs 3. Compounds; 23 nL; 0.59 nM to 92 uM 4. […] Agonist (Stimulator); 1uL; Dexamethasone at 2 nM (final) concentration 6. Incubation; 37 C for 18 hrs 7. Detection reagent; 1 uL of CCF4-dye 8. Incubation; RT for 2 hrs 9. Detection; Fluorescence; Envision plate reader

Chain of Glucocorticoid receptor (Homo sapiens) (P04150 whole entry, looked up): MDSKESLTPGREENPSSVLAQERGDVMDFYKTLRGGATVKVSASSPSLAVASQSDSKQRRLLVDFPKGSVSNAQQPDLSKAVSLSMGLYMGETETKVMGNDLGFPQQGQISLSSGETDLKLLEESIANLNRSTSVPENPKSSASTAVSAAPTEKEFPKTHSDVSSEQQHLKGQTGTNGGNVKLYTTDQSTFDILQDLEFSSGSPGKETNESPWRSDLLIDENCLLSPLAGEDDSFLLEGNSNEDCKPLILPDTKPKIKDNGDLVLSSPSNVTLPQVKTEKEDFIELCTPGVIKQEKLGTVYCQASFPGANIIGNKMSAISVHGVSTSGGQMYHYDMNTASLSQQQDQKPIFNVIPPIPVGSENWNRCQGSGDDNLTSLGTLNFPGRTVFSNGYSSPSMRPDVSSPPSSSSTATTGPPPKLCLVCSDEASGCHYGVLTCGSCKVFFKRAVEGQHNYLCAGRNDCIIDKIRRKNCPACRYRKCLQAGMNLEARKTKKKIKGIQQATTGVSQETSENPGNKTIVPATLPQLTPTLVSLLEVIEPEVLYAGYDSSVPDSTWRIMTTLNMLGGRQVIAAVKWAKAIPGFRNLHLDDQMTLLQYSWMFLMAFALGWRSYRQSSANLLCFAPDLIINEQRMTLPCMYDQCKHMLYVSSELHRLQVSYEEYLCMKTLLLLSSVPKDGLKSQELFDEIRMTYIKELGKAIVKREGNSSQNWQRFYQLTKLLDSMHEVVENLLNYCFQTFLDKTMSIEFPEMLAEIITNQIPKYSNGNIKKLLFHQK

SMILES | Potency
CC(C)N(C(=O)SCC(Cl)=C(Cl)Cl)C(C)C | inactive
CCOC(=O)COc1cc(-c2nn(C)c(OC(F)F)c2Cl)c(F)cc1Cl | inactive
CC1(C)CC/C(=C\c2ccc(Cl)cc2)C1(O)Cn1cncn1 (stereo not given) | inactive
Cc1cc(Cl)ccc1OCC(=O)O | inactive
Nc1ccccc1C(=O)OCCc1ccccc1 | inactive
CCOP(=S)(NC(C)C)Oc1ccccc1C(=O)OC(C)C (stereo not given) | inactive
CCCCC(C#N)(Cn1cncn1)c1ccc(Cl)cc1 (stereo not given) | inactive
CCSC(=O)N(CC)C1CCCCC1 | inactive
[CH3][Hg][Cl] | 11.2 µM (active)
CCCCC(CC)COC(=O)Cl (stereo not given) | inactive
OC(c1ccc(Cl)cc1)(c1ccc(Cl)cc1)C(Cl)(Cl)Cl | inactive
CCOP(=O)(OCC)SCS(=O)(=O)C(C)(C)C | inactive
CCCCCCCCn1sccc1=O | inactive
COC(=O)c1ccccc1S(=O)(=O)NC(=O)N(C)c1nc(C)nc(OC)n1 | inactive
CCNP(=S)(OC)O/C(C)=C/C(=O)OC(C)C (stereo not given) | inactive
CCNc1nc(NC(C)C)nc(OC)n1 | inactive
CCSCc1ccccc1OC(=O)NC | inactive
[Ga]#[As] | inactive
C#CC(C)(C)NC(=O)c1cc(Cl)cc(Cl)c1 | inactive
CCS(=O)(=O)c1cccnc1S(=O)(=O)NC(=O)Nc1nc(OC)cc(OC)n1 | inactive

SMILES | Potency
CCOS(=O)(=O)OCC | inactive
ClCc1ccccc1Cl | inactive
CCOP(=O)(NC(C)C)Oc1ccc(S(C)(=O)=O)c(C)c1 (stereo not given) | inactive
c1ccc2c(c1)oc1ccccc12 | inactive
Cc1ccccc1C(=O)Nc1cccc(OC(C)C)c1 | inactive
COC(=O)c1ccccc1CS(=O)(=O)NC(=O)Nc1nc(OC)cc(OC)n1 | inactive
CC(C)COP(=O)(OCC(C)C)OCC(C)C | inactive
C=CCOC(=O)C(C)(C)OC(=O)c1cc(-n2c(=O)cc(C(F)(F)F)n(C)c2=O)ccc1Cl | inactive
CC(Oc1ccc(Cl)cc1Cl)C(=O)O (stereo not given) | inactive
Brc1ccc(Br)cc1 | inactive
CNC(=O)O/N=C/C(C)(C)S(C)(=O)=O | inactive
O=[N+]([O-])Nc1nccn1Cc1ccc(Cl)nc1 | inactive
COc1cc(OC)nc(NC(=O)NS(=O)(=O)c2ncccc2OCC(F)(F)F)n1 | inactive
O=CNC(N1CCN(C(NC=O)C(Cl)(Cl)Cl)CC1)C(Cl)(Cl)Cl (stereo not given) | inactive
CC(C)C1(C)N=C(c2ncccc2C(=O)O)NC1=O (stereo not given) | inactive
O=Cc1cccc(Oc2ccccc2)c1 | inactive
CNC(=O)O/N=C(\C)SC | inactive
NS(=O)(=O)C(F)(F)C(F)(F)C(F)(F)C(F)(F)C(F)(F)C(F)(F)C(F)(F)C(F)(F)F | inactive
COP(=O)(OC)Oc1nc(Cl)c(Cl)cc1Cl | inactive
CCOC(=O)C(Cl)Cc1cc(-n2nc(C)n(C(F)F)c2=O)c(F)cc1Cl (stereo not given) | inactive
